Measured values published in PubChem BioAssay AID1159580 (chemical genetic matrix, 2015).
About 2,000 (36%) of roughly 5,500 compounds were called active. Another 18% or so got no clear call; they are omitted. This is one part of the list. A number with no mark means an inactive call. Cut-off read from the data, not from the text of the source: active = normalized growth mostly below about 0.91 (no sharp cut-off); inconclusive = no clear call, values can overlap the other calls; inactive = mostly above about 0.92.

Experiment: chemical genetic growth profiling, strain panel (AID 1159580);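 note: tested at 20 µM; growth read once vehicle control cultures reached saturation at 30 °C; 1 = growth at the plate median or of vehicle wells; lower values mean less growth of the strain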
Conditions: growth OD

For `C=C(C)[C@H]1CC=C(C(=O)O)CC1`, the normalized growth (S. cerevisiae deletion strains, locus YKL068W, active compounds read low) was 0.858 (active), the normalized growth (S. cerevisiae deletion strains, locus YKL085W, strain MDH1 (second series), active compounds read low) was 0.84 (active) and the normalized growth (S. cerevisiae deletion strains, locus YKL085W, strain MDH1, active compounds read low) was 0.84 (active). The normalized growth (S. cerevisiae deletion strains, locus YKL160W, strain elf1, active compounds read low) was 0.969, the normalized growth (S. cerevisiae deletion strains, locus YKL190W, strain CNB1, active compounds read low) was 1.01 and the normalized growth (S. cerevisiae deletion strains, locus YKR001C, strain vps1, active compounds read low) was 0.858 (active). It also gave a normalized growth (S. cerevisiae deletion strains, locus YKR026C, strain gcn3, active compounds read low) of 0.98, a normalized growth (S. cerevisiae deletion strains, locus YKR091W, strain srl3, active compounds read low) of 0.995 and a normalized growth (S. cerevisiae deletion strains, locus YLL001W, strain dnm1, active compounds read low) of 0.944. It also gave a normalized growth (S. cerevisiae deletion strains, locus YLL026W, active compounds read low) of 0.97, a normalized growth (S. cerevisiae deletion strains, locus YLL041C, strain sdh2, active compounds read low) of 0.998 and a normalized growth (S. cerevisiae deletion strains, locus YLR027C, strain aat2, active compounds read low) of 0.933. The normalized growth (S. cerevisiae deletion strains, locus YLR039C, strain RIC1, active compounds read low) was 0.971, the normalized growth (S. cerevisiae deletion strains, locus YLR058C, strain SHM2, active compounds read low) was 0.996 and the normalized growth (S. cerevisiae deletion strains, locus YLR102C, strain apc9, active compounds read low) was 0.966. The normalized growth (S. cerevisiae deletion strains, locus YLR113W, strain HOG1, active compounds read low) was 0.658 (active), the normalized growth (S. cerevisiae deletion strains, locus YLR221C, strain rsa3, active compounds read low) was 0.907 and the normalized growth (S. cerevisiae deletion strains, locus YLR258W, strain gsy2, active compounds read low) was 0.982. The normalized growth (S. cerevisiae deletion strains, locus YLR262C, strain YPT6 (second series), active compounds read low) was 0.979, the normalized growth (S. cerevisiae deletion strains, locus YLR262C, strain YPT6, active compounds read low) was 0.977 and the normalized growth (S. cerevisiae deletion strains, locus YLR268W, strain sec22, active compounds read low) was 0.948. It also gave a normalized growth (S. cerevisiae deletion strains, locus YLR320W, strain mms22, active compounds read low) of 0.962, a normalized growth (S. cerevisiae deletion strains, locus YLR330W, strain CHS5, active compounds read low) of 0.99 and a normalized growth (S. cerevisiae deletion strains, locus YLR342W, strain FKS1 (second series), active compounds read low) of 0.852. For the same compound, the normalized growth (S. cerevisiae deletion strains, locus YLR342W, strain FKS1, active compounds read low) was 0.976, the normalized growth (S. cerevisiae deletion strains, locus YLR357W, strain rsc2, active compounds read low) was 0.932 and the normalized growth (S. cerevisiae deletion strains, locus YLR370C, strain arc18, active compounds read low) was 0.989. It also gave a normalized growth (S. cerevisiae deletion strains, locus YLR371W, strain rom2, active compounds read low) of 0.949, a normalized growth (S. cerevisiae deletion strains, locus YLR384C, strain iki3, active compounds read low) of 0.986 and a normalized growth (S. cerevisiae deletion strains, locus YLR418C, strain cdc73, active compounds read low) of 0.982. The normalized growth (S. cerevisiae deletion strains, locus YML016C, strain PPZ1, active compounds read low) was 1.02, the normalized growth (S. cerevisiae deletion strains, locus YML032C, strain rad52, active compounds read low) was 0.919 and the normalized growth (S. cerevisiae deletion strains, locus YML120C, strain ndi1, active compounds read low) was 0.986. For the same compound, the normalized growth (S. cerevisiae deletion strains, locus YML124C, strain tub3, active compounds read low) was 0.964, the normalized growth (S. cerevisiae deletion strains, locus YMR058W, strain fet3, active compounds read low) was 0.96 and the normalized growth (S. cerevisiae deletion strains, locus YMR078C, strain ctf18, active compounds read low) was 0.956. It also gave a normalized growth (S. cerevisiae deletion strains, locus YMR125W, strain sto1, active compounds read low) of 1.03, a normalized growth (S. cerevisiae deletion strains, locus YMR129W, active compounds read low) of 0.991 and a normalized growth (S. cerevisiae deletion strains, locus YMR205C, strain PFK2, active compounds read low) of 1.02. For the same compound, the normalized growth (S. cerevisiae deletion strains, locus YMR223W, strain ubp8, active compounds read low) was 0.917, the normalized growth (S. cerevisiae deletion strains, locus YMR231W, strain pep5, active compounds read low) was 0.988 and the normalized growth (S. cerevisiae deletion strains, locus YMR263W, strain SAP30, active compounds read low) was 0.952. For the same compound, the normalized growth (S. cerevisiae deletion strains, locus YMR307W, strain GAS1, active compounds read low) was 0.821, the normalized growth (S. cerevisiae deletion strains, locus YNL067W, strain RPL9B, active compounds read low) was 0.908 and the normalized growth (S. cerevisiae deletion strains, locus YNL071W, strain lat1, active compounds read low) was 0.991. For the same compound, the normalized growth (S. cerevisiae deletion strains, locus YNL128W, strain TEP1, active compounds read low) was 0.996, the normalized growth (S. cerevisiae deletion strains, locus YNL153C, strain GIM3, active compounds read low) was 0.924 and the normalized growth (S. cerevisiae deletion strains, locus YNL183C, strain NPR1, active compounds read low) was 0.743 (active). The normalized growth (S. cerevisiae deletion strains, locus YNL209W, strain ssb2, active compounds read low) was 0.992, the normalized growth (S. cerevisiae deletion strains, locus YNL233W, strain BNI4, active compounds read low) was 0.955 and the normalized growth (S. cerevisiae deletion strains, locus YNL248C, strain rpa49, active compounds read low) was 0.803 (active). The normalized growth (S. cerevisiae deletion strains, locus YNL250W, strain rad50, active compounds read low) was 0.852 (active), the normalized growth (S. cerevisiae deletion strains, locus YNL271C, strain bni1, active compounds read low) was 0.876 (active) and the normalized growth (S. cerevisiae deletion strains, locus YNL298W, strain CLA4, active compounds read low) was 0.814 (active). It also gave a normalized growth (S. cerevisiae deletion strains, locus YNL307C, strain MCK1, active compounds read low) of 0.912, a normalized growth (S. cerevisiae deletion strains, locus YNL322C, strain KRE1 (second series), active compounds read low) of 0.912 and a normalized growth (S. cerevisiae deletion strains, locus YNL322C, strain KRE1, active compounds read low) of 1. The normalized growth (S. cerevisiae deletion strains, locus YNR049C, strain mso1, active compounds read low) was 0.971, the normalized growth (S. cerevisiae deletion strains, locus YNR052C, strain pop2, active compounds read low) was 0.921 and the normalized growth (S. cerevisiae deletion strains, locus YOL006C, strain TOP1, active compounds read low) was 0.97. For the same compound, the normalized growth (S. cerevisiae deletion strains, locus YOL012C, strain htz1) was 1.09, the normalized growth (S. cerevisiae deletion strains, locus YOL147C, strain pex11, active compounds read low) was 0.976 and the normalized growth (S. cerevisiae deletion strains, locus YOR001W, strain rrp6, active compounds read low) was 0.894. It also gave a normalized growth (S. cerevisiae deletion strains, locus YOR061W, strain CKA2, active compounds read low) of 0.971, a normalized growth (S. cerevisiae deletion strains, locus YOR069W, strain VPS5, active compounds read low) of 1 and a normalized growth (S. cerevisiae deletion strains, locus YOR070C, strain gyp1, active compounds read low) of 0.963. The normalized growth (S. cerevisiae deletion strains, locus YOR080W, strain dia2, active compounds read low) was 0.971, the normalized growth (S. cerevisiae deletion strains, locus YOR083W, strain WHI5, active compounds read low) was 0.934 and the normalized growth (S. cerevisiae deletion strains, locus YOR106W, strain vam3, active compounds read low) was 0.967. For the same compound, the normalized growth (S. cerevisiae deletion strains, locus YOR136W, strain idh2, active compounds read low) was 0.966, the normalized growth (S. cerevisiae deletion strains, locus YOR144C, strain elg1, active compounds read low) was 0.946 and the normalized growth (S. cerevisiae deletion strains, locus YOR184W, strain ser1, active compounds read low) was 0.862 (active). For the same compound, the normalized growth (S. cerevisiae deletion strains, locus YOR231W, strain MKK1, active compounds read low) was 0.761 (active), the normalized growth (S. cerevisiae deletion strains, locus YOR265W, strain rbl2, active compounds read low) was 1.01 and the normalized growth (S. cerevisiae deletion strains, locus YOR270C, strain vph1, active compounds read low) was 0.959. The normalized growth (S. cerevisiae deletion strains, locus YOR290C, strain snf2, active compounds read low) was 0.95, the normalized growth (S. cerevisiae deletion strains, locus YOR316C, strain cot1, active compounds read low) was 0.978 and the normalized growth (S. cerevisiae deletion strains, locus YPL051W, strain arl3, active compounds read low) was 0.964. The normalized growth (S. cerevisiae deletion strains, locus YPL078C, strain atp4, active compounds read low) was 0.959, the normalized growth (S. cerevisiae deletion strains, locus YPL106C, strain sse1, active compounds read low) was 0.967 and the normalized growth (S. cerevisiae deletion strains, locus YPL240C, strain hsp82, active compounds read low) was 0.989. For the same compound, the normalized growth (S. cerevisiae deletion strains, locus YPL241C, strain CIN2, active compounds read low) was 1.01, the normalized growth (S. cerevisiae deletion strains, locus YPL256C, strain CLN2, active compounds read low) was 0.71 (active) and the normalized growth (S. cerevisiae deletion strains, locus YPR119W, strain clb2, active compounds read low) was 0.981. For the same compound, the normalized growth (S. cerevisiae deletion strains, locus YPR141C, strain kar3, active compounds read low) was 0.751 (active), the normalized growth (S. cerevisiae deletion strains, locus YPR163C, strain tif3, active compounds read low) was 0.911 (active) and the normalized growth (S. cerevisiae deletion strains, locus YPR167C, strain met16, active compounds read low) was 0.929. It also gave a normalized growth (S. cerevisiae deletion strains, strain wtn01, active compounds read low) of 0.904 and a normalized growth (S. cerevisiae strains, strain wild type, active compounds read low) of 0.999.
